# Tests used:
# Assay in all cases: DAPPL (digital affinity profiling via proximity ligation, sequencing); 10 mM Tris-HCl pH 7.5, 50 mM NaCl, 1 mM DTT, 4% glycerol, room temperature, 30 min; GST-TFs on glutathione beads, 16-mer random dsDNA library, 0.1% formaldehyde crosslink after washing; high values mean tight binding
# Settings in all cases: protein: recombinant; tags: N-terminal GST; dsDNA, one strand shown
# ERF = target: T1, ERF (Homo sapiens, UniProt P50548 1-548)
# T1 sequence: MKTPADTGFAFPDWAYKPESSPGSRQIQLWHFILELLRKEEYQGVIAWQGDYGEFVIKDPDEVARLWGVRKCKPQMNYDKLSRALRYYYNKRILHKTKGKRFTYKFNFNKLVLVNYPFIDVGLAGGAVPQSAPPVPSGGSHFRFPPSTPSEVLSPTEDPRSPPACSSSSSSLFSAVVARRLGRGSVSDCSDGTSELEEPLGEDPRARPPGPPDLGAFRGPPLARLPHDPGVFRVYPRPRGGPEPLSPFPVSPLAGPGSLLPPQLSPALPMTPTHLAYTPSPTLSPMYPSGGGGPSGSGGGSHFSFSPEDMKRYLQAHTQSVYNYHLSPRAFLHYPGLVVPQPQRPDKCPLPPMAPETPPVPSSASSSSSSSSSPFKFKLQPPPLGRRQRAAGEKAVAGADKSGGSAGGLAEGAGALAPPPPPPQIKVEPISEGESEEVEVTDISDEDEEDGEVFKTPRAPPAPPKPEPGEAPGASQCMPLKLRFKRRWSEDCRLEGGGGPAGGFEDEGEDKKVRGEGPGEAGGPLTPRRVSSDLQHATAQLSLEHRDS
# Summary of the method: (§1)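 Pools were built from human transcription factors expressed in yeast as GST fusions, captured on glutathione beads and DNA-barcoded, along with a tag-only sample. Incubation with 200 nmole of a 16-mer random double-stranded DNA library lasted 30 min at room temperature in Tris/NaCl/DTT/glycerol buffer, and was followed by washing, 0.1% formaldehyde crosslinking, proximity ligation, PCR amplification and Illumina NextSeq500 sequencing. Binding signal is the quotient of each hexamer's read frequency for a factor and its frequency for the tag-only sample.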
# ETV3L = target: T2, ETV3L (Homo sapiens, UniProt Q6ZN32 1-361)
# T2 sequence: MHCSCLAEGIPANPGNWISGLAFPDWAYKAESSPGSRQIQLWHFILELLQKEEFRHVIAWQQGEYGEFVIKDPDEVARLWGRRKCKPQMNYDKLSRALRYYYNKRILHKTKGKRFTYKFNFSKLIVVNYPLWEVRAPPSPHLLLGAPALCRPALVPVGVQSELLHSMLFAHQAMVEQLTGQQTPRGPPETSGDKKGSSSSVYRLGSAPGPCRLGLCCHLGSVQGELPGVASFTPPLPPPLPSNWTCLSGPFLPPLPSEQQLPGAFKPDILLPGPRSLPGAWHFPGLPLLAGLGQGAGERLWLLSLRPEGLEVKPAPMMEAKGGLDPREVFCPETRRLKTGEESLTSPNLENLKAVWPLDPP
# Summary of the method: as §1
# ETS2 = target: T3, ETS2 (Homo sapiens, UniProt P15036 1-469)
# T3 sequence: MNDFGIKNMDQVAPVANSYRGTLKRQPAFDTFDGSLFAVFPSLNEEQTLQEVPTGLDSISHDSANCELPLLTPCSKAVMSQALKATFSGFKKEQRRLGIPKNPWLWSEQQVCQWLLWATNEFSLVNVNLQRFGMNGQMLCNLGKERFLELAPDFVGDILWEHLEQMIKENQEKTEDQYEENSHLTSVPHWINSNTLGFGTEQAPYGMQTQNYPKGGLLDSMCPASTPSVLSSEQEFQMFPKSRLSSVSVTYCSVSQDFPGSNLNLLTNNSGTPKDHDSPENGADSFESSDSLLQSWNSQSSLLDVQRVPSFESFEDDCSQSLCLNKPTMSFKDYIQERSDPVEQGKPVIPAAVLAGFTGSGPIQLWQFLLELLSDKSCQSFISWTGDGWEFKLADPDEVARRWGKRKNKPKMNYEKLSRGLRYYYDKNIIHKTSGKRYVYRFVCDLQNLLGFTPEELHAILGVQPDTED
# Summary of the method: as §1
# SPDEF = target: T4, SPDEF (Homo sapiens, UniProt O95238 1-335)
# T4 sequence: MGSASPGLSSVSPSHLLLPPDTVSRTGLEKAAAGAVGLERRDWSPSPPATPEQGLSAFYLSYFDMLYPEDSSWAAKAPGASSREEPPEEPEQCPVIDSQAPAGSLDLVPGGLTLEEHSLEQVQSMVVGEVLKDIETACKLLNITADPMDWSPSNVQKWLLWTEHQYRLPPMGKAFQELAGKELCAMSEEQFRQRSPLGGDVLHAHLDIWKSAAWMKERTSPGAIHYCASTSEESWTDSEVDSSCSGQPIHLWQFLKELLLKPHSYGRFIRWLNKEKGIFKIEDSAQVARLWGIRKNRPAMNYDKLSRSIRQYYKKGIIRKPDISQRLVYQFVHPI
# Summary of the method: as §1
# ETV7 = target: T5, ETV7 (Homo sapiens, UniProt Q9Y603 1-341)
# T5 sequence: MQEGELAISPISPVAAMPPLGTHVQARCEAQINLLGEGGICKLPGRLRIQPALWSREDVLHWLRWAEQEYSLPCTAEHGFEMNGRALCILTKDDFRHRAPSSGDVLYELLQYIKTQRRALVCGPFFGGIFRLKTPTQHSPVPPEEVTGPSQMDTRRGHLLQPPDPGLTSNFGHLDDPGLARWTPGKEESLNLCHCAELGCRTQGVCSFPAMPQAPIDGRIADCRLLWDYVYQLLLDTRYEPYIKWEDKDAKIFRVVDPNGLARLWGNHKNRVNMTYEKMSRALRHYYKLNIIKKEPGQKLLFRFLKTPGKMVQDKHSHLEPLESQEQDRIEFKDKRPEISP
# Summary of the method: as §1
# ELF5 = target: T6, ELF5 (Homo sapiens, UniProt Q9UKW6-2 1-255)
# T6 sequence: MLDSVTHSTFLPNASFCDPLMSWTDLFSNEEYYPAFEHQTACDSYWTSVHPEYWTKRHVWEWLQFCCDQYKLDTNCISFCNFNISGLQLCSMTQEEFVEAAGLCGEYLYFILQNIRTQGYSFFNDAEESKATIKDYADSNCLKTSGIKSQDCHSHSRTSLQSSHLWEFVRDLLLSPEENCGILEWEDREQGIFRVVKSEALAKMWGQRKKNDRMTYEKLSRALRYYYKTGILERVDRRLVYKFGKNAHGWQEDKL
# Summary of the method: as §1
# ETV3 = target: T7, ETV3 (Homo sapiens, UniProt P41162-2 1-143)
# T7 sequence: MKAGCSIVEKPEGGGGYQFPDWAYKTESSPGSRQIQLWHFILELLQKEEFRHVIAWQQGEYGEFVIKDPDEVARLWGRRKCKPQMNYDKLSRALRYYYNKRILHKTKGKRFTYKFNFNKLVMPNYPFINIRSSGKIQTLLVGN
# Summary of the method: as §1
# ETV6 = ETV6 (Homo sapiens, UniProt P41212 1-452)
# ETV6, sequence (P41212 whole entry): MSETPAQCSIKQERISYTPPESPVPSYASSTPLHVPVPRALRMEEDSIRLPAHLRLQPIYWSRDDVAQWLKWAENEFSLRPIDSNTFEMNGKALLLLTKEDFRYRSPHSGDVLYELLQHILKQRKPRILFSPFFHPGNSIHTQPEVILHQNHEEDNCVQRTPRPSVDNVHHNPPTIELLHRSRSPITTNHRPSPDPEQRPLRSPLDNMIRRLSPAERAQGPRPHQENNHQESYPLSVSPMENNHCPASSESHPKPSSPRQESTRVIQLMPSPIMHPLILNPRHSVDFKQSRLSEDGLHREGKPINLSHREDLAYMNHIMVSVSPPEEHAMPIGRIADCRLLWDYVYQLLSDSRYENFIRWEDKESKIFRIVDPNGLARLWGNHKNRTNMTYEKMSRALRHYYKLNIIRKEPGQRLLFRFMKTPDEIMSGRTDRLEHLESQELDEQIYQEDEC
# Summary of the method: as §1
Sequence,binding signal (ERF),binding signal (ETV3L),binding signal (ETS2),binding signal (SPDEF),binding signal (ETV7),binding signal (ELF5),binding signal (ETV3),binding signal (ETV6)
TCTGTA,"1.16 fold enrichment (6-mer frequency, TF over GST control)","1.24 fold enrichment (6-mer frequency, TF over GST control)","1.27 fold enrichment (6-mer frequency, TF over GST control)","1.26 fold enrichment (6-mer frequency, TF over GST control)","1.03 fold enrichment (6-mer frequency, TF over GST control)","1.17 fold enrichment (6-mer frequency, TF over GST control)","1.25 fold enrichment (6-mer frequency, TF over GST control)","1.18 fold enrichment (6-mer frequency, TF over GST control)"
TGACAT,"1.21 fold enrichment (6-mer frequency, TF over GST control)","1.28 fold enrichment (6-mer frequency, TF over GST control)","1.3 fold enrichment (6-mer frequency, TF over GST control)","1.25 fold enrichment (6-mer frequency, TF over GST control)","1.25 fold enrichment (6-mer frequency, TF over GST control)","1.22 fold enrichment (6-mer frequency, TF over GST control)","1.26 fold enrichment (6-mer frequency, TF over GST control)","1.37 fold enrichment (6-mer frequency, TF over GST control)"
TTTGGC,"1.29 fold enrichment (6-mer frequency, TF over GST control)","1.23 fold enrichment (6-mer frequency, TF over GST control)","1.18 fold enrichment (6-mer frequency, TF over GST control)","1.12 fold enrichment (6-mer frequency, TF over GST control)","1.24 fold enrichment (6-mer frequency, TF over GST control)","1.18 fold enrichment (6-mer frequency, TF over GST control)","1.21 fold enrichment (6-mer frequency, TF over GST control)","1.26 fold enrichment (6-mer frequency, TF over GST control)"
CCAACG,"1.29 fold enrichment (6-mer frequency, TF over GST control)","1.1 fold enrichment (6-mer frequency, TF over GST control)","1.08 fold enrichment (6-mer frequency, TF over GST control)","1.13 fold enrichment (6-mer frequency, TF over GST control)","1.13 fold enrichment (6-mer frequency, TF over GST control)","1.1 fold enrichment (6-mer frequency, TF over GST control)","1.09 fold enrichment (6-mer frequency, TF over GST control)","1.22 fold enrichment (6-mer frequency, TF over GST control)"
TTATAA,"1.15 fold enrichment (6-mer frequency, TF over GST control)","1.19 fold enrichment (6-mer frequency, TF over GST control)","1.2 fold enrichment (6-mer frequency, TF over GST control)","1.17 fold enrichment (6-mer frequency, TF over GST control)","1.21 fold enrichment (6-mer frequency, TF over GST control)","1.19 fold enrichment (6-mer frequency, TF over GST control)","1.16 fold enrichment (6-mer frequency, TF over GST control)","1.19 fold enrichment (6-mer frequency, TF over GST control)"
ATTAAG,"1.16 fold enrichment (6-mer frequency, TF over GST control)","1.09 fold enrichment (6-mer frequency, TF over GST control)","1.01 fold enrichment (6-mer frequency, TF over GST control)","1.13 fold enrichment (6-mer frequency, TF over GST control)","1.12 fold enrichment (6-mer frequency, TF over GST control)","1.02 fold enrichment (6-mer frequency, TF over GST control)","1.04 fold enrichment (6-mer frequency, TF over GST control)","1.11 fold enrichment (6-mer frequency, TF over GST control)"
CACTCA,"1.2 fold enrichment (6-mer frequency, TF over GST control)","1.11 fold enrichment (6-mer frequency, TF over GST control)","1.16 fold enrichment (6-mer frequency, TF over GST control)","1.14 fold enrichment (6-mer frequency, TF over GST control)","1.21 fold enrichment (6-mer frequency, TF over GST control)","1.12 fold enrichment (6-mer frequency, TF over GST control)","1.09 fold enrichment (6-mer frequency, TF over GST control)","1.14 fold enrichment (6-mer frequency, TF over GST control)"
TATAGC,"1.24 fold enrichment (6-mer frequency, TF over GST control)","1.25 fold enrichment (6-mer frequency, TF over GST control)","1.18 fold enrichment (6-mer frequency, TF over GST control)","1.18 fold enrichment (6-mer frequency, TF over GST control)","1.19 fold enrichment (6-mer frequency, TF over GST control)","1.13 fold enrichment (6-mer frequency, TF over GST control)","1.2 fold enrichment (6-mer frequency, TF over GST control)","1.15 fold enrichment (6-mer frequency, TF over GST control)"
CTAAAA,"1.2 fold enrichment (6-mer frequency, TF over GST control)","1.2 fold enrichment (6-mer frequency, TF over GST control)","1.21 fold enrichment (6-mer frequency, TF over GST control)","1.19 fold enrichment (6-mer frequency, TF over GST control)","1.1 fold enrichment (6-mer frequency, TF over GST control)","1.11 fold enrichment (6-mer frequency, TF over GST control)","1.12 fold enrichment (6-mer frequency, TF over GST control)","1.15 fold enrichment (6-mer frequency, TF over GST control)"

# Reference: paper PMC7862700, “An all-to-all approach to the identification of sequence-specific readers for epigenetic DNA modifications on cytosine”
